# Values without a mark were called inactive.
# How the values were obtained:
# Test in all cases: log2 ratio of Biotin-Ahx-Ub-VS probe labelling (fragment/DMSO); higher = less target engagement (more negative = stronger competition), active = hit call of the paper (q ≤ 0.05, log2 ratio ≤ -1)
# Details in all cases: compound concentration: 200 uM; treatment time: 3 h
# OTUD6B = target: T1, OTUD6B (UniProt Q8N6M0)
# T1 sequence (whole entry): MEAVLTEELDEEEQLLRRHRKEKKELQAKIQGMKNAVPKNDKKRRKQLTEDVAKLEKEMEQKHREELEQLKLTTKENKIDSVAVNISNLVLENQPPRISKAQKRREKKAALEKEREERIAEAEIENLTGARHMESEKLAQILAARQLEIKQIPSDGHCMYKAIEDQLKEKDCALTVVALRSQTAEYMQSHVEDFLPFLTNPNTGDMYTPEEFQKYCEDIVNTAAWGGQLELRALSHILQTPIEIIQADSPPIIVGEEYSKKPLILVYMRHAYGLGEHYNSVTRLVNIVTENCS
# How it was run: (§1)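 The table lists average log2 ratios of fragment over vehicle, from an unpaired t-test on global-median-normalised Spectronaut label-free quantities. Proteins with ≥2 unique peptides were used. Samples were HEK293T lysate (495 µg) treated in triplicate with fragment at 200 µM or vehicle for 3 h, then with Biotin-Ahx-Ub-VS (0.5 µM final) for 1 h, with labelled DUBs NeutrAvidin-enriched and run by diaPASEF LC-MS/MS.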
# OTUD7B = target: T2, OTUD7B (UniProt Q6GQQ9)
# T2 sequence (whole entry): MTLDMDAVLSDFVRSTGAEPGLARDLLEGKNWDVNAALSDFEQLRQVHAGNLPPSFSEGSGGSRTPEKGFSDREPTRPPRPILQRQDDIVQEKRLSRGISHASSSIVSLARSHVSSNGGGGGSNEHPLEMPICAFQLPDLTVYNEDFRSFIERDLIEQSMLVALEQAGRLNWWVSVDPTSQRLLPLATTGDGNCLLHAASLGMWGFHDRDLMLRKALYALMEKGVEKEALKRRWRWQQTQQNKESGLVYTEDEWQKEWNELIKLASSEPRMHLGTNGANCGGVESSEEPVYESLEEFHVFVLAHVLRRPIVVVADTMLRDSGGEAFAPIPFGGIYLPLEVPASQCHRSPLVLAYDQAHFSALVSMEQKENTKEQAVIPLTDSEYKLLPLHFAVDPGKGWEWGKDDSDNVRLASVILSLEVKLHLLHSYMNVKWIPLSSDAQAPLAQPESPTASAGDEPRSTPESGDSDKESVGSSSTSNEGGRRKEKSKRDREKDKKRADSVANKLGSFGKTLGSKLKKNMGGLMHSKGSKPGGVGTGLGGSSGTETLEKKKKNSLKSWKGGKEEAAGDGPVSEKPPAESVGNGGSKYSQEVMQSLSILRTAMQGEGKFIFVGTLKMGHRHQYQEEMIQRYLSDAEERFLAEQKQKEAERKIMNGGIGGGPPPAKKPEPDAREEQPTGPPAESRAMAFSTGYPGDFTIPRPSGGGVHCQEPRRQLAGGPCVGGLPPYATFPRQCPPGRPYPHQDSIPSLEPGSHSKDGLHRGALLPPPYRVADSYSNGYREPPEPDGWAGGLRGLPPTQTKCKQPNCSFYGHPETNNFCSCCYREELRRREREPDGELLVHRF
# How it was run: as §1
# PRPF8 = PRPF8 (UniProt Q6P2Q9)
# How it was run: as §1
# PSMD7 = target: T3, PSMD7 (UniProt P51665)
# T3 sequence (whole entry): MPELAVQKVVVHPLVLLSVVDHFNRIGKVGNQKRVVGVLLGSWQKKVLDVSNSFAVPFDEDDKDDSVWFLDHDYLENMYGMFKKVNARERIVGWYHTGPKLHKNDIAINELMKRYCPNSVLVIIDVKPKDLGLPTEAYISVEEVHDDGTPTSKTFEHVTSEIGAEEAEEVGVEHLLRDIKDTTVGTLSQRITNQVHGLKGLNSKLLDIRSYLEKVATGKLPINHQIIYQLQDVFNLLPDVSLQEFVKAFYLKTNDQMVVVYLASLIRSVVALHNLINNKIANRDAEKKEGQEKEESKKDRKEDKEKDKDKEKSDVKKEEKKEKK
# How it was run: as §1
# UCHL1 = UCHL1 (UniProt P09936)
# How it was run: as §1
# UCHL3 = target: T4, UCHL3 (UniProt P15374)
# T4 sequence (whole entry): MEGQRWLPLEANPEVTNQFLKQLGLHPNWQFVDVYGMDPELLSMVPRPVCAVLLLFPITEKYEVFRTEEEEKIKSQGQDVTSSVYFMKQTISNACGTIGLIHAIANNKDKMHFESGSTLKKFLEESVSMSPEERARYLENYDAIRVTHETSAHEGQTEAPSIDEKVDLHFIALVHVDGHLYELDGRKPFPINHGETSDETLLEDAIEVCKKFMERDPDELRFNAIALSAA
# How it was run: as §1
# UCHL5 = target: T5, UCHL5 (UniProt Q9Y5K5)
# T5 sequence (whole entry): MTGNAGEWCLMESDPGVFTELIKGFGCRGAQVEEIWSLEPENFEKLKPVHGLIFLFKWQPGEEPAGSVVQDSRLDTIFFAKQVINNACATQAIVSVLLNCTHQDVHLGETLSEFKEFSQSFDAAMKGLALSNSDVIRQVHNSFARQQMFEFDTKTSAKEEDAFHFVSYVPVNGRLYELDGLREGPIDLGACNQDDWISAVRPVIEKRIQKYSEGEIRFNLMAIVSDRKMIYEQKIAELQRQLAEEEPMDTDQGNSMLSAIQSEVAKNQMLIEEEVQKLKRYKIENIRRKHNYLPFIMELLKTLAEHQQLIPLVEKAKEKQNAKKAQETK
# How it was run: as §1
# USP10 = USP10 (UniProt Q14694)
# How it was run: as §1
# USP15 = target: T6, USP15 (UniProt Q9Y4E8)
# T6 sequence (whole entry): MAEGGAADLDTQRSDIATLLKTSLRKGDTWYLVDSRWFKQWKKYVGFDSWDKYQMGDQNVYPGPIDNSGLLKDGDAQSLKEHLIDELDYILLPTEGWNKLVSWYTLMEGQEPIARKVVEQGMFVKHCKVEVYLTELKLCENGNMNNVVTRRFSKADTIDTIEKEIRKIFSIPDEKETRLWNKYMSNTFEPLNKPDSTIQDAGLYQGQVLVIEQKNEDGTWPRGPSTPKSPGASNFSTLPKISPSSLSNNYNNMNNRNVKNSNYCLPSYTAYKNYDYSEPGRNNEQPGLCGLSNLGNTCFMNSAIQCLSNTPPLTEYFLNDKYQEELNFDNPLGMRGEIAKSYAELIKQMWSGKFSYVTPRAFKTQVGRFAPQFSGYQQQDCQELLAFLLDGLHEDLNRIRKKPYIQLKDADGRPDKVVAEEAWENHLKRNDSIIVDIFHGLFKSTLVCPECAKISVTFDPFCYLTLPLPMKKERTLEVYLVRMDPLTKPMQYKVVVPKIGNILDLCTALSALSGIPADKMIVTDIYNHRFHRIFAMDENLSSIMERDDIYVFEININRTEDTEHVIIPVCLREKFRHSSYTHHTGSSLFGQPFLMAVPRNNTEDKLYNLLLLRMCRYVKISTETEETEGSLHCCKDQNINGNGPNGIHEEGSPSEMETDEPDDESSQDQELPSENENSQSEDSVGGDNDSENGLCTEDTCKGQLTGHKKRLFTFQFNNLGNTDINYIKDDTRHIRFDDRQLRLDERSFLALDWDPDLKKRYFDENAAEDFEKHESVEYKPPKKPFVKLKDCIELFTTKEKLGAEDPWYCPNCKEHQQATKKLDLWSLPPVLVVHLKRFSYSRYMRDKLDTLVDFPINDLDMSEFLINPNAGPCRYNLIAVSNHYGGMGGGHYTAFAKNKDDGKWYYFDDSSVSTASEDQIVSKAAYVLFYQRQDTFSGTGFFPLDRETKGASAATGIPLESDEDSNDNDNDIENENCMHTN
# How it was run: as §1
# USP16 = USP16 (UniProt Q9Y5T5)
# How it was run: as §1
# USP10, sequence (Q14694 whole entry): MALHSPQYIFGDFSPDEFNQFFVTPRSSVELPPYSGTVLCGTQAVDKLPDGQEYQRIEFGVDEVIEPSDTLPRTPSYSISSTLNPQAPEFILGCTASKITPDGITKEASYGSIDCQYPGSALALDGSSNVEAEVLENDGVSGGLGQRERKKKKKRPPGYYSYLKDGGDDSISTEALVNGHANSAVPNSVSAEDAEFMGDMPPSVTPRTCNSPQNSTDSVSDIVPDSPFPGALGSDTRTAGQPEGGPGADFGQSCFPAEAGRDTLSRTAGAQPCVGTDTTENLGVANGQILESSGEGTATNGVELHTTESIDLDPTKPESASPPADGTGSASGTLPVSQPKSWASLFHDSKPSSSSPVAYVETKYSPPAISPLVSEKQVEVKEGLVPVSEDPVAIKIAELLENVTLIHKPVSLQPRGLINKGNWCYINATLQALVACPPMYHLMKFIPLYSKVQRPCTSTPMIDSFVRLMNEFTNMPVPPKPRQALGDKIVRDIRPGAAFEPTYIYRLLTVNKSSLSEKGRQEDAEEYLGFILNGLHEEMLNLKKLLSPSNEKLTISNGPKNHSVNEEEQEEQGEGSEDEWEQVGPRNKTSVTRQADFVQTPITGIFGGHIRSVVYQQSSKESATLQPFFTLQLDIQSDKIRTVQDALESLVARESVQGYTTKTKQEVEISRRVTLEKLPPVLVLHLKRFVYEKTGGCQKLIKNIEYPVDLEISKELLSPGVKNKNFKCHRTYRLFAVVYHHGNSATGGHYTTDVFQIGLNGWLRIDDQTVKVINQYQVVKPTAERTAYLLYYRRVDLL
# USP16, sequence (Q9Y5T5 whole entry, looked up): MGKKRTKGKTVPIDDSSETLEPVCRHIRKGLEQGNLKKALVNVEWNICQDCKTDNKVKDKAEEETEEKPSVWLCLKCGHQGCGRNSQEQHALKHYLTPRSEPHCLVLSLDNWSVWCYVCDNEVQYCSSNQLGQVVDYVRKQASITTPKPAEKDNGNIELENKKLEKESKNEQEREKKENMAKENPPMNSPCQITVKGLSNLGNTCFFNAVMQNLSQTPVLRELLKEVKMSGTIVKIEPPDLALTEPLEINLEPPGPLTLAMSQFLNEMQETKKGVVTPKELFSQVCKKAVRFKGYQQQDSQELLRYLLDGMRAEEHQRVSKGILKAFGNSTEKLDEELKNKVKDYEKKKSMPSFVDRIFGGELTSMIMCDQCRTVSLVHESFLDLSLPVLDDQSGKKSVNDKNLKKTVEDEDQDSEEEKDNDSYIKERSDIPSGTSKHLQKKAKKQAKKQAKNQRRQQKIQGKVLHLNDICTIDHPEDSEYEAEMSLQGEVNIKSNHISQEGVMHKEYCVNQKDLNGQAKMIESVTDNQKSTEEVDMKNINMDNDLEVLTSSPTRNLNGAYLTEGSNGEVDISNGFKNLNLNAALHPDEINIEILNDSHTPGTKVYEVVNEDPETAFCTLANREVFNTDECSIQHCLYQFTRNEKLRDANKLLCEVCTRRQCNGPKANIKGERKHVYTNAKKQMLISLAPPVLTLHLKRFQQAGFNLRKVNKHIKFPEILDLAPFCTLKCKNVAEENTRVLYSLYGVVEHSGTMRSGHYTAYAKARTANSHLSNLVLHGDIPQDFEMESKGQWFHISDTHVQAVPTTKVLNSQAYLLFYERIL
# UCHL1, sequence (P09936 whole entry, looked up): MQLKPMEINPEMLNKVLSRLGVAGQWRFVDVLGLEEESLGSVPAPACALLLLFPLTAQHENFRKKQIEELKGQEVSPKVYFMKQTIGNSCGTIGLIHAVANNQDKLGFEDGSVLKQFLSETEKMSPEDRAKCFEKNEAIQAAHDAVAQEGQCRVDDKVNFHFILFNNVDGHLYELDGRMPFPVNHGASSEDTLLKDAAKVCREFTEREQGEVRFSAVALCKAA
smiles,measurement,setting,value
CC(NC(=O)CCl)c1cnn(C2CC2)c1 (stereo not given),log2 ratio of Biotin-Ahx-Ub-VS probe labelling,OTUD6B,-0.174
same,log2 ratio of Biotin-Ahx-Ub-VS probe labelling,OTUD7B,-1.99 (active)
same,log2 ratio of Biotin-Ahx-Ub-VS probe labelling,PRPF8,-0.0754
same,log2 ratio of Biotin-Ahx-Ub-VS probe labelling,PSMD7,-0.168
same,log2 ratio of Biotin-Ahx-Ub-VS probe labelling,UCHL1,-1.3 (active)
same,log2 ratio of Biotin-Ahx-Ub-VS probe labelling,UCHL3,0.329
same,log2 ratio of Biotin-Ahx-Ub-VS probe labelling,UCHL5,-0.187
same,log2 ratio of Biotin-Ahx-Ub-VS probe labelling,USP10,-0.103
same,log2 ratio of Biotin-Ahx-Ub-VS probe labelling,USP15,-0.182
same,log2 ratio of Biotin-Ahx-Ub-VS probe labelling,USP16,-0.19
